Screening data from PubChem.
Rows were chosen to be rich in hits. Some 7.6% of all compounds tested hit in one or more screens of this group.
SW480 rerep – DNA re-replication induction in SW480 cells; hit rate 1.8% among 340,000; AID 624297; SW480 DNA re-replication, Hoechst DNA content imaging, 48 h; Potency, µM (doses to about 46.1 µM), for inactives: at the highest dose re-replication activation, usual class: activators; further: potency means the concentration at half of the fitted maximal effect; % of control where 0% means no effect; nearly all actives have a fitted effect of over 55% in size
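Treated cells incubate 48 hr (37 C, 5% CO2), are stained 40 min with Hoechst, and nuclear fluorescence is enumerated; a rise in nuclei with high DNA signal marks re-replication.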
KB-3-1 cytotox – kills parental KB-3-1 adenocarcinoma cells; KB-3-1 viability, CellTiter-Glo ATP luminescence, 72 h; Potency, µM (top dose mostly 46.1 µM), most hits filed as cytotoxic; hit rate 1.4% among 400,000; further: potency means the concentration at half of the fitted maximal effect; on the % scale 0 is the no-effect control and ±100 the full control effect; nearly all actives have a fitted effect of over 60% in size
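Here the drug-naive KB-3-1 line serves as comparator for MDR sub-line selectivity; cells received compound titrations, 72 h at 37 °C, then CellTiter-Glo readout.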
MCF10A rerep – induces DNA re-replication in MCF 10a normal breast cells; Potency, µM (titrated, usually from 46.1 µM), without a hit: top-dose activity, positive = re-replication, usual class: activators; MCF 10A DNA re-replication, Hoechst nuclear intensity, 48 h; hit rate 2.9% among 350,000; further: potency means the concentration at half of the fitted maximal effect; % of control where 0% means no effect; nearly all actives have a fitted effect of over 50% in size
KB-V1 cytotox – kills drug-selected multidrug resistant KB-V1 cells; KB-V1 MDR cells viability, CellTiter-Glo, 72 h; Potency, µM (doses to about 46.1 µM), actives largely listed as cytotoxic; hit rate 3.4% among 400,000; further: potency means the concentration at half of the fitted maximal effect; on the % scale 0 is the no-effect control and ±100 the full control effect; nearly all actives have a fitted effect of over 60% in size
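Following 72 h at 37 degrees C with compound, KB-V1 cell viability was read by CellTiter-Glo luminescence, medium being phenol-red-free DMEM plus 10% FBS; concentration-response parameters came from normalized, curve-fitted qHTS data.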
hERG WT inh – inhibitors of human wildtype KCNH2 potassium channel. activity change, % at 1.84 µM. U2OS, BacMam KCNH2, thallium flux FluxOr; active compounds read low. Q12809. hit rate 0.37% among 340,000;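 active means maximum activity change below -70%; inconclusive means maximum activity change between -70% and -50%; inactive means maximum activity change above -50%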; further: on the % scale 0 is the no-effect control and ±100 the full control effect
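U2OS cells transduced with wild-type KCNH2 virus are loaded with FluxOr dye for 45 min, and thallium flux is measured in kinetic reads before and after stimulation buffer. Rate constants are normalized to DMSO controls.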
KCNH2 3.1 block – KCNH2 3.1 (human) potassium channel inhibition; U2OS KCNH2 3.1, thallium flux FluxOr; active compounds read low; hit rate 0.95% among 340,000; activity change, % (tested at about 1.8 µM); AID 720553;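 active means maximum activity change below -70%; inconclusive means maximum activity change from -70% to -50%; inactive means maximum activity change above -50%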;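 further: thallium influx rate constant from kinetic fluorescence after stimulation buffer; on the % scale 0 is the no-effect control and ±100 the full control effect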
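U2OS cells transduced with KCNH2 3.1 mutant virus (1.77 x 10^8 /mL, 4 h), plated overnight at 37 C, loaded 45 min with FluxOr dye plus Red40 quencher. Thallium flux rate constant from kinetic reads after stimulation buffer, normalised to controls.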
The depositor's hits bear a star; i = inactive; ? = inconclusive; . = no result given; [ ] = remark or other dose. Unless noted, the call rests on the fitted dose curve; in most records, active means well fitted curve in the direction sought with a large enough effect; inconclusive means small, poorly fitted or top-dose-only effect, or another doubt; inactive means no such curve, though single readings can be large; an effect the other way counts as inactive or inconclusive.

SMILES	SW480 rerep	KB-3-1 cytotox	MCF10A rerep	KB-V1 cytotox	hERG WT inh	KCNH2 3.1 block
CCOc1ccc2nc(S(=O)(=O)NC(=O)C3(C)CCN3C(=O)CCc3cccs3)sc2c1 (centres undefined)	.	i	.	i	.	.
C[C@@H]1CN([C@H](C)CO)C(=O)CCCn2nncc2CO[C@H]1CN(C)C(=O)c1cc(-c2ccccc2)on1	.	i	.	i	-2.8	-97.4*
CCC1(c2ccc(F)cc2)NC(=O)N(CC(=O)Nc2ccc(N3CCCCC3)cc2)C1=O (centres undefined)	0.6%	i	0.7%	23.1µM*	0.7	1.0
Oc1c(CN2CCN(c3ccccc3)CC2)cc(Br)c2cccnc12	18.4µM*	?	-1.8%	i	5.8	-5.1
COc1ccc(OC)c(NC(=O)Nc2c(C)n(C)n(-c3ccccc3)c2=O)c1	.	i	.	i	.	.
COc1ccc(C)cc1NC(=O)Cn1c(=O)oc2ccccc21	1.6%	i	6.9%	i	-3.6	5.9
CCCCNc1c(-c2ccc(OC)c(SC3CCCCC3)c2)nc2cnccn12	?	i	16.4µM*	i	1.8	-2.1
Nc1ccc2c(c1)[nH]c(=O)c1ccccc12	-0.3%	i	5.5%	i	-11.9	-196.1*
Cc1ccc(OCCC(=O)OCC(=O)Nc2cc(S(=O)(=O)N(C)C)ccc2C)cc1	3.1%	i	7.9%	?	1.1	-2.4
CCOC(=O)CSc1snnc1C	-12.2%	i	-2.6%	i	-11.1	-13.8
CC(C)(C)n1c(O)c2n(c1=O)Cc1ccccc1N=C2c1ccccc1	.	i	.	i	.	.
Cn1c(N2CCN(C(=O)Nc3ccc(C(F)(F)F)cc3)CC2)nc2ccccc21	?	i	?	i	-82.3*	-74.4*
O=C(Cc1c(F)cccc1Cl)Nc1cccc(S(=O)(=O)NC2=NCCCCC2)c1	2.1%	i	9.5%	i	1.5	-1.1
CC(C)CCC(CCNCc1ccccn1)c1ccc2c(c1)OCO2 (centres undefined)	14.3%	i	1.3%	i	?	-94.6*
c1ccc2nccnc2c1	.	4.61µM*	.	?	.	.
Cc1ccc(C(=O)N2CCN(c3ccc(NC(=O)c4ccc(Br)o4)cc3)CC2)cc1	-0.7%	i	12.8%	i	13.6	-83.1*
FC(F)(F)C(Cl)Br (centres undefined)	-6.3%	.	0.0%	.	.	.
CCO[C@H]1OC(C(=O)N2CCN(C)CC2)=C[C@@H](C2CC2)[C@@H]1CCCO	-10.9%	i	10.7%	i	.	.
CCOc1ccccc1NS(=O)(=O)c1ccc(-c2cnc(C3CC3)o2)cc1	?	0.291µM*	?	?	-8.2	-1.2
CNC(=O)C(C)NS(=O)(=O)c1ccc(F)cc1 (centres undefined)	-5.6%	i	-6.6%	i	-91.3*	-3.5
CC(C(=O)Nc1ccc2c(c1)OCO2)N(C)CC(=O)Nc1ccc(Cl)cc1 (centres undefined)	-5.0%	i	-4.9%	23.1µM*	8.2	-10.3
CC(Oc1cc(F)ccc1[N+](=O)[O-])C(=O)Nc1ccc(S(=O)(=O)N2CCCC2)cc1 (centres undefined)	16.4µM*	i	20.6µM*	?	-3.2	13.4
CC(C)N=C(NC#N)SCc1ccc(F)cc1	-14.9%	i	3.0%	?	-1.5	3.0
Cc1ccccc1/C=N/NC(=O)Cc1ccc(Cl)cc1	-9.1%	i	?	i	-3.5	-0.3
CCCCSCCCNC(=O)c1cn(CC)c2ccc(S(=O)(=O)N3CCCCCC3)cc2c1=O	.	i	.	?	.	.
SMILES	SW480 rerep	KB-3-1 cytotox	MCF10A rerep	KB-V1 cytotox	hERG WT inh	KCNH2 3.1 block
COC(=O)[C@H]1C[C@H](C(=O)O)[C@@H](C)C1(C)C	-17.2%	i	-1.1%	i	2.3	-8.4
CC(C)OCc1cc(CN2CCN(c3ccccc3)CC2)c(O)c2ncccc12	.	?	.	6.51µM*	.	.
CCOC(=O)c1ccc(/C=C2/C=C(c3ccccc3)N(c3ccc(Cl)c(C(=O)O)c3)C2=O)cc1	9.9%	?	20.6µM*	i	-5.2	-0.8
CCCc1nc2c(s1)CCc1onc(-c3ccc(Cl)cc3)c1-2	-0.2%	i	?	i	-17.6	-0.1
Clc1ccc(Nc2cc(-c3ccccc3)nc3ncnn23)cc1	-134.8%	i	?	i	13.6	-1.6
CC(=O)Nc1ccc(Oc2cc(NC(C)=O)cc([N+](=O)[O-])c2)cc1	-110.0%	i	?	i	-1.5	8.3
CCOC(=O)CSc1cccc2cccnc12	6.51µM*	?	20.4%	23.1µM*	5.1	-7.5
Cc1occc1-c1nnc(SCC(=O)Nc2ccccc2-c2ccccc2)n1C	0.9%[9.22 µM]	i	-2.4%	i	1.9	2.7
Cc1[nH]n(-c2ccccc2)c(=O)c1/C=N/NC(=O)COc1ccccc1[N+](=O)[O-]	13µM*	?	?	?	-8.7	-2.4
CCOC(=O)c1ccccc1NC(=O)C1CC(=O)N(C2CCCCC2)C1 (centres undefined)	3.9%	i	-4.1%	i	22.7	10.0
CC(=O)N(C(C)=O)N1C(=O)c2cccc3c(N4CCOCC4)ccc(c23)C1=O	?	i	1.6%	i	.	-26.3
CS(=O)(=O)N(CC(=O)N1CCCCCC1)Cc1ccc(Cl)cc1	-3.2%	i	2.6%	5.17µM*	-6.1	9.4
Cc1nn2c(N3CCCC3)c3c(nc2c1-c1ccccc1)CCC3	18.4µM*	i	7.1%	?	6.1	2.9
NC(N)=N/N=C/c1ccc(OCc2ccccc2Cl)cc1	13µM*	?	-1.2%	i	41.1	-13.9
Cc1cccc(CSc2cccc3cccnc23)c1	6.51µM*	?	?	?	-0.3	2.0
O=c1c2ccccc2oc2ccc(-c3ccc4[nH]ccc4c3)cc12	-19.2%	i	54.1%	i	1.1	0.5
CC(=O)n1cc(N(C(=O)CCl)c2ccc(C)cc2)c2ccccc21	?	18.4µM*	14.6µM*	?	0.8	-0.1
N=C1SCC(=O)N1c1ncc(Cc2ccccc2Cl)s1	?	i	18.4µM*	i	2.6	-1.7
